Test results: PubChem BioAssay (NCI)
This is part of a sample that, as a whole, favours compounds with a hit. Of some 83,000 tested, about 20% had one in any assay.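 Single-concentration screen, 48 h exposure, 96-well plates. Endpoint: percent growth. Below 10 = active.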 Values without a mark were called inactive. The source made the active and inactive calls.

Tests used:
Test in all cases: NCI-60 one-dose screen, 48 h (100 = growth as untreated, 0 = no growth, -100 = all killed)
NCI-H23 lung = settings: 10 µM unless noted
NCI-H460 lung = settings: 10 µM unless noted
K-562 leukemia = settings: 10 µM unless noted
RXF 393 renal = settings: 10 µM unless noted
SF-295 CNS = settings: 10 µM unless noted
M14 melanoma = settings: 10 µM unless noted
HT29 colon = settings: 10 µM unless noted
U251 CNS = settings: 10 µM unless noted
SK-MEL-5 melanoma = settings: 10 µM unless noted
UO-31 renal = settings: 10 µM unless noted
CAKI-1 renal = settings: 10 µM unless noted
A498 renal = settings: 10 µM unless noted
HL-60(TB) leukemia = settings: 10 µM unless noted
CCRF-CEM leukemia = settings: 10 µM unless noted
RPMI-8226 leukemia = settings: 10 µM unless noted
HS 578T breast = settings: 10 µM unless noted
T-47D breast = settings: 10 µM unless noted
BT-549 breast = settings: 10 µM
HCT-116 colon = settings: 10 µM unless noted
HCC-2998 colon = settings: 10 µM unless noted

Structure (SMILES)	growth (NCI-H23 lung)	growth (NCI-H460 lung)	growth (K-562 leukemia)	growth (RXF 393 renal)	growth (SF-295 CNS)	growth (M14 melanoma)	growth (HT29 colon)	growth (U251 CNS)	growth (SK-MEL-5 melanoma)	growth (UO-31 renal)	growth (CAKI-1 renal)	growth (A498 renal)	growth (HL-60(TB) leukemia)	growth (CCRF-CEM leukemia)	growth (RPMI-8226 leukemia)	growth (HS 578T breast)	growth (T-47D breast)	growth (BT-549 breast)	growth (HCT-116 colon)	growth (HCC-2998 colon)
CN=C(NN)NN	102%	111%	113%	109%	102%	105%	106%	98.5%	107%	90.8%	88.9%	92.4%	119%	87.2%	91.6%	102%	106%	106%	109%	103%
CSc1ccccc1NP1(=O)OCC(C)([N+](=O)[O-])CO1 (configuration not stated)	106%	101%	75.4%	97.6%	100%	101%	105%	95.8%	98.2%	78.3%	99.3%	110%	56.7%	80.8%	111%	103%	96%	90.1%	98%	104%
CCN1CC2(CN(CC)C1=S)C(=O)NC(=O)NC2=O	98.9%	100%	87.5%	116%	95.1%	88.9%	90.3%	97.7%	106%	99.4%	85.4%	112%	83.3%	101%	100%	104%	90.4%	91.4%	97.3%	99.7%
COc1ccc(CN2CCN(Cc3ccccc3)CC2)c(O)c1	94.8%	97%	74.3%	105%	99.8%	89.5%	87.7%	95.1%	87.9%	68.7%	92.4%	95.5%	91.9%	87.1%	77.1%	102%	84.7%	92%	83.4%	89.4%
N#C[Se]CCCNS(=O)(=O)C1CC2C=CC1C2 (configuration not stated)		-18.3% (active)	5.87% (active)	-90% (active)	-80.7% (active)	-47.9% (active)	1.16% (active)	-76.6% (active)	-70.8% (active)	-98.7% (active)	-99.1% (active)		-41.1% (active)	17.4%	-29.5% (active)	-25.9% (active)	30.6%	-71.3% (active)	-31.9% (active)	4.61% (active)
n1nc(-c2nonc2-c2nn[nH]n2)n[nH]1	102%	109%	106%	93.7%	94.5%	115%	107%	101%	104%	92.5%	98.8%	81.9%	105%		96.5%		105%	103%	106%	106%
CC(=O)O[C@H]1C[C@H](O[C@H]2[C@@H](O)C[C@H](O[C@H]3[C@@H](O)C[C@H](O[C@H]4CC[C@@]5(C)C(CCC6C5C[C@@H](O)[C@]5(C)[C@@H](C7=CC(=O)OC7)CC[C@]65O)C4)O[C@@H]3C)O[C@@H]2C)O[C@H](C)[C@H]1O[C@@H]1O[C@H](CO)[C@@H](O)[C@H](O)[C@H]1O (some centres not stated)	-64.1% (active)	-88.3% (active)		-53.8% (active)	-84% (active)	-77% (active)	-86% (active)	-100% (active)	-100% (active)	-80.1% (active)	-94.4% (active)	-19.5% (active)	-46.4% (active)	-23.5% (active)	-0.309% (active)	2.41% (active)	-19% (active)	-91% (active)	-90.5% (active)	-95% (active)
NCCc1cc(O)c(O)cc1O	100%	112%	102%	113%	106%	99.6%	98.8%	95.4%	98.5%		100%	122%	103%	65.7%	48.4%	120%	100%	90.9%	95.3%	103%
ClCCN(CCCl)c1nc(Cl)c(C2CC(c3ccc(Cl)cc3)=NN2c2cc(Cl)cc(Cl)c2)s1 (configuration not stated)		101%	91.7%	119%	101%	95.8%	94.4%	98.6%	115%	91.3%	82.9%	101%	104%	99.7%		89.7%	98.8%	103%		109%
OC1CCCCC1N1CCC(c2ccccc2)CC1 (configuration not stated)	100%	109%		124%	98.5%	106%	97.3%	105%	106%	82.5%	96.5%	89.4%	86.2%	99.2%	107%	108%	96.8%	97.6%	94.5%	93.2%
Cn1cnnc1[S-].[Au+].c1ccc([PH+](c2ccccc2)c2ccccc2)cc1	15.8%	58.5%	1.84% (active)	-78.6% (active)	78.8%	-11.9% (active)	39.8%	-43.1% (active)	-9.96% (active)	48.5%	23.6%	64.7%	-12.7% (active)	1.22% (active)	-3.32% (active)	49.2%	-16.6% (active)	36.8%	3.71% (active)	48.3%
CCC[CH2][Sn]([CH2]CCC)([CH2]CCC)[O]C(=O)c1ccc(Cl)cc1Cl	-65.5% (active)	-78% (active)	-38.2% (active)	-88.5% (active)	-89.9% (active)	-85.8% (active)	-64.7% (active)	-85.8% (active)	-96.1% (active)	-86.9% (active)	-92.6% (active)	-85.3% (active)	-32.7% (active)		-29.7% (active)	-38.3% (active)	-58.3% (active)	-96% (active)	-87.6% (active)	-90.9% (active)
CC(C)OC(=S)[S-].[Au+].c1ccc([PH+](c2ccccc2)c2ccccc2)cc1	42.4%	79.5%	8.05% (active)	-77.1% (active)	91.1%	11.5%	55.7%	11.2%	30.2%	21.9%	16.7%		1.15% (active)	10.9%	3.19% (active)	15.6%		-3.75% (active)	13.9%	50.8%
Cc1cc(CCl)c(C)cc1CCl		4.86% (active)	63.8%	93.3%	25.7%	45.1%		40.2%	70.1%	33.9%	5.81% (active)	84.6%	15.3%	19.7%	26.4%	81.7%		68.8%	50.9%	71.4%
COc1c(O)c2c3c(c1OC)-c1ccccc1CC3N(C)CC2 (configuration not stated)	102%	110%	92.3%	133%	99.9%	93.3%	110%	99.1%	108%	89.9%	94.3%	116%	112%	98.7%	102%	110%	100%		95.7%	111%
CC(C)(C)[Si](C)(C)OC1[C@@H](O[Si](C)(C)C(C)(C)C)[C@@H](CNC(=O)NC(=O)CF)O[C@H]1n1cnc2c(NC(=O)Nc3ccccc3)ncnc21 (some centres not stated)	64.7%	4.01% (active)	37.7%	65.8%	79.5%		25.6%	56.6%		77.5%	85.6%	70.2%	17.3%	4.8% (active)	24.6%	29.5%	71.9%	68.9%		46.3%
S=P(Nc1ccccc1)(Nc1ccccc1)c1ccccc1		103%		98.5%	102%	97.7%	104%	92.1%	92.1%	87.7%	71.4%	70.6%		95.3%	82.5%	107%	87.5%	101%	81.1%	93.6%
